Compound activity deposited in PubChem by National Center for Advancing Translational Sciences (NCATS).
The list is not random: actives were taken first. Their share in the collection is about 19%.
KB-3-1 cytotox = kills parental KB-3-1 adenocarcinoma cells | Potency, µM (highest dose often 46.1 µM), hits mostly cytotoxic | 400,000 compounds, 1.4% hits | KB-3-1 viability, CellTiter-Glo ATP luminescence, 72 h; further: nearly all actives have a fitted effect of over 60% in size
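KB-3-1 cells, DMEM (no phenol red) + 10% FBS; compound by pin transfer, 72 h, 37 °C. Readout: CellTiter-Glo luminescence after 10 min. Data normalized, curve-fitted.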
DT40 TDP1 no CPT = qHTS for Inhibitors of human tyrosyl-DNA phosphodiesterase 1 (TDP1): qHTS in cells in absence of CPT; DT40 Tdp1-/- hTDP1 cells, no CPT, ATP luminescence, 48 h; Potency, µM (doses to about 46.2 µM), for the others: at the highest dose activity change, negative = growth inhibition, hits mostly inhibitors; 420,000 compounds, 15% hits; AID 686978, 2013; further: nearly all actives have a fitted effect of over 55% in size
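A cellular qHTS used chicken DT40 cells lacking endogenous Tdp1 but carrying stably transfected human TDP1. Compounds were applied without camptothecin, and cell growth kinetics were judged by ATP-dependent luminescence after ≥48 hr.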
KB-V1 MDR tox = KB-V1 MDR subline cytotoxicity. KB-V1 MDR cells viability, CellTiter-Glo, 72 h. Potency, µM (series often up to 46.1 µM), usual class: cytotoxic. 400,000 compounds, 3.4% hits. AID 1347076; further: nearly all actives have a fitted effect of over 60% in size
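Cells of the MDR subline KB-V1 are plated, dosed with compound at multiple concentrations, and incubated 72 h at 37 degrees C; CellTiter-Glo is then added and luminescence read after 10 min.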
HT1080-NT tox = kills 2HG-producing HT-1080-NT fibrosarcoma cells. HT-1080-NT fibrosarcoma viability, CellTiter-Glo ATP luminescence, 48 h. Potency, µM (top dose mostly 46.1 µM), inactives show at the top dose activity, negative = less viability, most hits filed as cytotoxic. 360,000 compounds, 1.6% hits. AID 686970;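 further: NT is the 2HG producing partner of a matched IDH1 knockdown line; 0% = DMSO-treated cells and -100% = media-only wells without cells; nearly all actives have a fitted effect of over 55% in size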
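A 48-hour cytotoxicity screen used HT-1080-NT cells plated 2 hours before compound delivery. ATP-based CellTiter-Glo luminescence measured viability, normalized to DMSO and no-cell controls.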
HT1080 IDH1KD tx = toxicity to HT-1080 IDH1 knockdown cells (counter line); Potency, µM (doses to about 46.1 µM), without a hit: top-dose activity, negative = toxicity, most hits filed as cytotoxic; 360,000 compounds, 2% hits; HT-1080 IDH1 knockdown viability, ATP luminescence, 48 h;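 further: 0% = DMSO wells and -100% = cell-free medium wells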
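Viability of IDH1-knockdown HT-1080 fibrosarcoma cells was assessed by CellTiter-Glo after 48 h at 37 °C with titrated compound; concentration-effect curves were classified by fit quality and response size.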
TDP1 cell CPT = DT40-hTDP1 cell growth loss with CPT. Potency, µM (doses to about 46.2 µM), for inactives: at the top dose activity change, negative = growth inhibition, most hits filed as inhibitors. chicken DT40 Tdp1-/-;hTDP1 cells + 20 nM CPT, ATP luminescence, 48 h. 420,000 compounds, 12% hits; further: nearly all actives have a fitted effect of over 55% in size
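Cell growth measured by CellTiter-Glo luminescence after a minimum 48 h, 37 C compound exposure with 20 nM CPT in Tdp1-knockout DT40 cells stably expressing hTDP1, seeded 400/well; qHTS titration format.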
Starred values were filed as active, the others as inactive; i = inactive; ? = inconclusive; . = not tested or not shown; [ ] = dose if it differs, or a comment. The call rests on the fitted dose curve; in most records, active means well fitted curve in the direction sought with a large enough effect; inconclusive means small, poorly fitted or top-dose-only effect, or another doubt; inactive means no such curve, though single readings can be large; an effect the other way counts as inactive or inconclusive. Unless noted, on the % scale 0 is the no-effect control and ±100 the full control effect; potency means the concentration at half of the fitted maximal effect.

SMILES	KB-3-1 cytotox	DT40 TDP1 no CPT	KB-V1 MDR tox	HT1080-NT tox	HT1080 IDH1KD tx	TDP1 cell CPT
COc1ccc(CCNC(=O)c2c[nH]c3ccc(F)cc3c2=O)cc1OC	i	13µM*	i	-2%	-8%	?
CCOC(=O)N1CCC(N(CCCOC)C(=O)Nc2ccc(CC)cc2)CC1	i	13µM*	i	-15%	13%[9.24 µM]	18µM*
COc1ccc(CN2CCc3c(c(=O)n4ncc(C(=O)N5CCN(c6ccc(F)cc6)CC5)c4n3C)C2)cc1	?	1.8µM*	i	.	.	2.3µM*
CN1CCN(c2oc(/C=C/c3ccccc3)nc2C#N)CC1	i	17%	i	10%	27%	16%
CCOc1ccccc1-c1noc(CSc2nnc(-c3ccncc3)n2-c2ccc(F)cc2)n1	i	16µM*	i	.	.	-77%
O=C1c2ccccc2C(=O)N1c1nc(-c2ccc(Cl)cc2)cs1	i	?	i	.	.	?
COc1cc(/C=C/C(=O)OCC(=O)NC2CCS(=O)(=O)C2)ccc1O (stereo not given)	i	-26%	i	5%	9%	-8%
COc1ccc(-c2ccccc2)cc1NC(=O)[C@@H]1O[C@H](CO)[C@H](O)[C@H](O)[C@H]1O	i	0%	i	15%	17%	6%
COc1cc(C(=O)N(C)CCOc2ccccc2)ccc1OCC(=O)Nc1cccc(C(F)(F)F)c1	i	16µM*	?	?	-26%	26µM*
CCCC(=O)NC(=S)Nc1ccccc1N1CCOCC1	i	?	?	1%	7%	?
O=C(CSc1cccc2cccnc12)OCC(=O)c1ccc(Br)cc1	i	-15%	?	-13%	-6%	-1%
O=C(O)c1cc(S(=O)(=O)NC(Cc2c[nH]c3ccccc23)C(=O)O)ccc1Cl (stereo not given)	i	-17%	?	-9%	6%	-2%
COC(=O)c1cc(C#N)c(N(C)Cc2ccccc2)nc1C	i	-19%	i	-6%	1%	-11%
CN(C)C=Nc1ncc2c3ccccc3n(Cc3ccccc3)c2c1C#N	i	?	i	9%	4%	-26%
Nc1nc(CN2CCN(c3ccccc3F)CC2)nc(Nc2ccccc2)n1	i	?	?	-10%	-4%	23µM*
CCn1c2ccccc2c2cc(/C=N/n3c(-c4cc(C)[nH]n4)n[nH]c3=S)ccc21	i	?	i	-24%	?	21µM*
COc1ccc(CC(=O)NNS(=O)(=O)c2ccccc2)cc1OC	i	-14%	i	?	4%	1%
Cc1cc(C)n2c(Nc3ccc4c(c3)OCCO4)c(-c3ccccc3)nc2n1	i	?	i	4%	5%	?
O=C(Nc1ccc2nc(-c3cccnc3)[nH]c2c1)C1CCCCC1	i	15µM*	i	?	?	?
Cc1ccc(NC(=O)c2ccccc2N(C)S(=O)(=O)c2ccccc2)c(C)c1	i	?	i	7%	4%	?
C/C(N)=C(/C#N)C(=O)CSc1nc2ccccc2c(=O)n1Cc1ccc(F)cc1	i	?	i	2%	-18%	?
CC(=O)N/N=C(\N)c1nonc1N	i	-7%	i	10%	8%	5%
COCC1CCCN(Cc2ccc3c(c2)CN(C(=O)c2cnn(C(C)C)c2)CCO3)C1 (stereo not given)	.	-22%	.	.	.	13%[9.04 µM]
COC(=O)[C@@]12C[C@@H](CC(=O)NCc3ccc(C)o3)C(=O)N(CCc3ccc(OC)c(OC)c3)C1=CCC(C)(C)C2	?	8.2µM*	18µM*	-22%	-16%	9.2µM*
CC(C)c1ccccc1NC(=S)NCC1(N(C)C)CCCCC1	i	5%	i	3%	-11%	-7%
SMILES	KB-3-1 cytotox	DT40 TDP1 no CPT	KB-V1 MDR tox	HT1080-NT tox	HT1080 IDH1KD tx	TDP1 cell CPT
CCN(CC)C(=O)C1=C(C)N(CCCOC)C(=O)C(CC(=O)NC2CC2)C1 (stereo not given)	i	0%	i	-1%	-6%	-4%
COc1ccc(/C=C/C(=O)Nc2ccc(Cl)c(Cl)c2)cc1OC	i	21µM*	?	.	.	?
Cc1cccc(C)c1NC(=O)CN(C)C(=O)c1cccc(S(=O)(=O)N2CCN(c3ccc(F)cc3)CC2)c1	?	7.3µM*	?	?	-25%	12µM*
COc1ccc(N(CC(=O)NC2CCCC2)C(=O)Cn2nnc(-c3ccc(C)cc3)n2)cc1OC	i	-9%	13µM*	-1%	1%	-12%
Cc1ccc(-c2csc(NC(=O)C3=COCCO3)n2)cc1	i	?	i	0%	-8%	?
COc1ccc(C(=O)NCC(O)CN2CCOCC2)cc1[N+](=O)[O-] (stereo not given)	i	-7%	i	-9%	5%	-5%
COc1ccc(NC(=O)CSc2c3c(nc4ccccc24)CCC3)c(OC)c1	i	21µM*	?	?	?	?
Cc1ccc(NC(=O)COC(=O)c2ccc([N+](=O)[O-])o2)cc1S(=O)(=O)N1CCCCC1	i	-21%	i	-15%	-9%	-35%
COc1ccc(-n2sc3ccc(F)cc3c2=O)cc1	?	2.6µM*	?	?	?	2.6µM*
Cc1ccc(OC2CCN(C(=O)[C@H]3O[C@@H](n4cnc5c(N)ncnc54)[C@H](O)[C@@H]3O)CC2)cc1	i	?	i	?	?	?
O=C(NCCc1ccccc1C(F)(F)F)c1cc(COc2ccccc2)on1	i	16µM*	i	-6%	-4%	16µM*
CC(C)Nc1nc(Cl)nc(N(C#N)CN2C(=O)c3ccccc3S2(=O)=O)n1	i	18µM*	i	2%	-5%	26µM*
COc1cc(/C=C/C(=O)N2CCN(CC(O)COc3ccccc3)CC2)cc(OC)c1OC (stereo not given)	i	21µM*	i	1%	-1%	?
CCc1ccc2oc(C(=O)NCCc3ccc(S(N)(=O)=O)cc3)cc(=O)c2c1	i	-16%	?	?	-22%	-3%
CC1CCC2C(C1)c1sc(=O)[nH]c1SC2(C)C (stereo not given)	i	?	18µM*	?	?	?
COc1ccc2cc(CN(CC3CCCO3)C(=O)Nc3ccccc3OC)c(=O)[nH]c2c1 (stereo not given)	5.2µM*	4.6µM*	12µM*	2.6µM*	2.3µM*	4.1µM*
CCCCCC(=O)Nc1ccc(C(=O)COC(=O)c2ccccn2)cc1	i	-2%	i	-13%	-14%	?
CC(=O)Cc1cc(O)c2ccccc2c1OC(=O)c1ccc(Br)cc1	i	21µM*	i	-12%	-10%	21µM*
